# From PubChem
# Only some compounds are listed: those with a hit (about 3.1% of all), similar ones and a draw of the others.
# ELG1 repair inh: qHTS screen for small molecules that inhibit ELG1-dependent DNA repair in human embryonic kidney (HEK293T) cells expressing luciferase-tagged ELG1; Potency, µM (doses to about 46.1 µM), for inactives: at the top dose activity change, negative = inhibition, usual class: inhibitors; HEK293T ELG1-luciferase reporter, luminescence, 16 h; DNA damage induced by 5-fluorouridine; actives 2.3% (n = 330,000); note: potency is the fitted concentration of half-maximal effect; % is set by controls: 0 for no effect and ±100 for the full control effect; nearly all actives have a fitted effect of over 55% in size
#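 Luminescence from the luciferase reporter, measured 30 min after ONE-Glo reagent at room temperature, was the read-out. Beforehand, 2,000 cells per well were exposed for 16 hr at 37 °C to 5-fluorouridine together with compound or vehicle.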
# BRCA1 expr act: qHTS Assay to Identify Small Molecule Activators of BRCA1 Expression | MCF7-BRCA1-FFLuc reporter, luminescence, 48 h; response scale: scaled: vehicle 0%, 10 µM genistein 100% | Potency, µM (top dose mostly 46.1 µM), without a hit: at the top dose activation, usual class: activators | actives 1.1% (n = 380,000); note: potency is the fitted concentration of half-maximal effect; nearly all actives have a fitted effect of over 80% in size
#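 Luminescence from a BRCA1-driven firefly luciferase in MCF7 cells was read after 48 h compound exposure at 37 C. Data normalized against DMSO and a 10microM genistein activation control, then curve-fitted across the titration.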
# IL2 activator: qHTS of IL-2 Activators; IL-2 activation reporter assay, cell-based qHTS; stimulated with anti-CD3/CD4/CD28 beads; in transgenic mouse T cells; activation, % (series mostly up to about 46 µM); actives 0.065% (n = 360,000); in the data active = activation above about 50%; inconclusive = mostly about 30% to 49%; note: 0% is about no effect
#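 Quantitative HTS in unstimulated transgenic mouse T cells, with memory T cells as non-tolerant control and PMA/ionomycin as tolerance-bypass control. Compound pretreatment lasted 60 minutes before 18 h bead stimulation; EGFP/DsRed fluorescence read.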
# Nrf2 activator: qHTS of Nrf2 Activators; AREc32 ARE-luciferase reporter (MCF7-derived line), luminescence, 24 h; Potency, µM (top dose mostly 46.1 µM), inactives show top-dose activation, most hits filed as activators; actives 0.31% (n = 410,000); AID 624171, 2012; note: potency is the fitted concentration of half-maximal effect; % of control where 0% means no effect; nearly all actives have a fitted effect of over 65% in size
#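 ARE-driven firefly luciferase activity in AREc32 cells measured after a 24 hr compound exposure at 37 deg C, using Steady-Glo reagent and a 30 min room-temperature hold.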
# An asterisk follows results filed as active; ? = inconclusive; · = not tested or not shown. Unless noted, calls come from the whole dose curve; as a rule, active = well fitted curve in the direction sought with a large enough effect; inconclusive = small, poorly fitted or top-dose-only effect, or another doubt; inactive = no such curve, though single readings can be large; an effect the other way counts as inactive or inconclusive.
SMILES,ELG1 repair inh,BRCA1 expr act,IL2 activator,Nrf2 activator
COc1ccc(-c2nnc(SCC(=O)Nc3sc4c(c3C#N)CCCC4)n2-c2ccccc2)cc1,-9.7%,4.7%,-2.2,0.1%
CC1CCC(C(=O)NC(C(=O)OCC(=O)c2ccc(Br)cc2)C(C)C)CC1 (stereo unspecified),·,-7.0%,·,0.3%
CCOc1cccc(C(=O)Nc2nc(-c3ccc(S(=O)(=O)N4CCOCC4)cc3)cs2)c1,?,-21.1%,0.3,0.6%
Cc1cccc(C)c1N/C=C/c1onc(C)c1[N+](=O)[O-],·,-1.1%,1.0,-0.3%
C[C@H]1CN([C@@H](C)CO)C(=O)CCCn2cc(nn2)CO[C@@H]1CN(C)C(=O)Oc1ccccc1,·,15.0%,0.2,0.5%
Cc1csc(NC(=O)Cc2c(F)cccc2Cl)n1,?,4.47µM*,-2.7,2.0%
Cc1cccc(NC(=O)Cc2noc3ccccc23)c1,?,11.2µM*,-0.6,-1.0%
CN1CCN(c2ccccc2NC(=O)c2cc3ccccc3o2)CC1,4.0%,-44.0%,-1.8,12.6%
CCOc1ccc(NC(=O)CN2CCSc3ccc(S(=O)(=O)N4CCCC4)cc32)cc1,·,-27.0%,·,4.2%
Cc1ccc(-n2c(C)cc(/C=C3\SC(=O)NC3=O)c2C)cc1,?,?,-0.1,4.0%
Cc1cccc(C(=O)OCC(=O)c2c(N)n(CC(C)C)c(=O)n(C)c2=O)c1O,?,-33.5%,-6.7,0.3%
O=C(NN=Cc1ccc2c(c1)OCO2)C1CC1,·,7.08µM*,1.6,1.5%
Cc1c(C(=O)N2CCN(Cc3ccc4c(c3)OCO4)CC2)sc2ncnc(N3CCN(c4ccccc4)CC3)c12,4.61µM*,13.6%,0.3,-0.4%
COC(=O)c1ccc(/C=C2\Oc3ccccc3NC2=O)cc1,?,2.24µM*,-3.5,0.4%
COc1ccc(-c2csc3nc(C)nc(N4CCN(c5ccc(C(C)=O)cc5)CC4)c23)cc1OC,13µM*,-4.6%,-2.9,?
O=c1[nH]c2ccc(NCc3ccccc3OCc3ccc(Cl)cc3)cc2[nH]1,8.2µM*,-25.0%,0.6,9.8%
CCCCSCCCNC(=O)C1CCN(Cc2nc(-c3ccc(CC)cc3)oc2C)CC1,·,·,·,0.4%
Cc1nc(SCC(=O)Nc2nc3ccccc3s2)c(C#N)c(C)c1C,5.17µM*,?,0.7,-2.4%
COc1cccc(N2CCN(c3ncnc4c3[nH]c3ccccc34)CC2C)c1 (stereo unspecified),4.61µM*,·,·,·
COc1cc(/C=N/NC(=O)c2ccc(CSc3nc4ccccc4[nH]3)cc2)cc(OC)c1OC,7.31µM*,-44.3%,6.3,0.2%
COc1cccc(-c2ccnc3c(-c4ccccc4)c(C)nn23)c1,·,11.2µM*,·,5.0%
COc1ccccc1-n1cc2ccc([N+](=O)[O-])cc2n1,·,18.7%,0.4,11.2µM*
CCOC(=O)c1cc(-c2ccc(C)cc2)nn1Cc1ccccc1,·,10µM*,·,4.7%
CC(=O)c1sc(NC(=O)c2ccccc2)nc1-c1ccccc1,?,2.82µM*,0.5,7.8%
CCOc1ccc(S(=O)(=O)/N=C(/c2ccccc2)N(C)C)cc1,1.0%,20.8%,0.2,-0.8%
SMILES,ELG1 repair inh,BRCA1 expr act,IL2 activator,Nrf2 activator
CCCCN(C)CC(O)Cn1cc(/C=C/C(=O)c2ccc(OC)c(OC)c2)c2ccccc21 (stereo unspecified),·,-60.7%,·,-4.5%
O=C1N[C@H](Cc2ccccc2)COC(=O)[C@H](Cc2ccc(F)cc2)CC/C=C/C[C@H]1CC(=O)N(CCO)Cc1ccccc1,?,-29.4%,-0.7,-0.4%
CCCC(/C=C/c1ccc(OC(C)=O)cc1)=C1/c2ccccc2C(=O)N1c1ccccc1,-13.8%,-50.6%,-0.7,11.2µM*
CC(C)OC(=O)CSc1nc2cc3c(cc2cc1C#N)OCO3,?,4.47µM*,-1.2,4.7%
C/C(=N\Nc1nc2ccccc2[nH]1)c1ccc2c(c1)OCO2,-7.3%,-41.4%,-1.0,11.5%
CC(=O)c1sc(Nc2ccccn2)nc1C,?,-52.7%,-0.5,11.2µM*
Cc1ccc2nc3sc(C(=O)Nc4ccc(F)cc4)cc3cc2c1,·,15.3%,·,0.4%
O=C(Nc1ccc(NC(=O)C2CCCCC2)cn1)c1ccco1,?,94.8%,0.3,0.4%
CC1CCC(NC(=O)c2ccc3nc[nH]c3c2)CC1 (stereo unspecified),?,11.2µM*,1.5,0.4%
CCn1ccc2c(OCC(=O)Nc3ccc(OC)cc3OC)cccc2c1=O,·,6.8%,·,2.9%
CC1(Cc2ccccc2Cl)C(=O)Nc2c(Cl)ccc(Cl)c21 (stereo unspecified),·,-20.7%,-0.3,0.4%
O=C(CCCN1C(=O)c2ccccc2C1=O)Nc1nccs1,?,-8.4%,-0.8,-0.4%
Cc1cccc(NC(=O)C(=O)NCC(c2ccc3c(c2)OCO3)N2CCOCC2)c1C (stereo unspecified),·,·,·,-0.8%
Cc1sc2nc(SCC(=O)Nc3c(C)n(C)n(-c4ccccc4)c3=O)n(C)c(=O)c2c1C,?,-7.1%,-2.1,-0.1%
COc1cc2c(cc1OC)C(NC(=O)C(F)(F)F)CNC2=O (stereo unspecified),11.6µM*,0.0%,-1.0,0.2%
O=[N+]([O-])c1cccc(C=NN2CCCCCC2)c1,·,12.6µM*,-1.1,8.6%
COc1cccc(CN(C(=O)c2oc3cc(C)ccc3c2C)C2CCS(=O)(=O)C2)c1 (stereo unspecified),·,·,·,0.1%
COc1ccc(N2CCn3c2nc2c3c(=O)n(CCCc3ccccc3)c(=O)n2C)c(OC)c1,20.6µM*,-72.4%,-3.5,-0.6%
CC(C)(C)[C@@H]1COC(=O)[C@H](Cc2ccc(F)cc2)C/C=C\C[C@H](CC(=O)N(CCO)Cc2ccccc2)C(=O)N1,20.6µM*,-51.0%,-2.6,0.3%
Cc1ccc(C(c2sc3nc(-c4ccco4)nn3c2O)N2CCCCC2)cc1 (stereo unspecified),·,·,·,-0.6%
O=c1cc(CSc2ccccc2)[nH]c2ccccc12,11.6µM*,-2.2%,-0.2,0.2%
Fc1cccc(CSc2ccc(-c3cccs3)nn2)c1,·,·,·,12.5%
CCCOc1ccc(C(=O)Nc2ccc(-c3cc4ccccc4oc3=O)c(C)c2)cc1,·,·,·,6.9%
O=C(/C=C/c1ccc2c(c1)OCO2)N1CCCCC1,?,3.55µM*,0.8,2.7%
CCOc1cc(C(=O)Nc2cc(C)on2)cc(OCC)c1OCC,20.6µM*,-34.4%,-1.2,3.0%
COc1ccc(-c2ccc(=O)n(CC(=O)Nc3ccc(N(C)C)cc3)n2)cc1,·,·,·,3.7%
COc1ccc(C)c2sc(N(Cc3cccnc3)C(=O)CCc3ccccc3)nc12,·,·,·,0.8%
